# Legend:
# Assay in all cases: DAPPL (digital affinity profiling via proximity ligation, sequencing); 10 mM Tris-HCl pH 7.5, 50 mM NaCl, 1 mM DTT, 4% glycerol, room temperature, 30 min; GST-TFs on glutathione beads, 16-mer random dsDNA library, 0.1% formaldehyde crosslink after washing; high values mean tight binding
# Details in all cases: protein: recombinant; tags: N-terminal GST; dsDNA, one strand shown
# FEV = biological target: T1, FEV (Homo sapiens, UniProt Q99581 1-238)
# T1 sequence: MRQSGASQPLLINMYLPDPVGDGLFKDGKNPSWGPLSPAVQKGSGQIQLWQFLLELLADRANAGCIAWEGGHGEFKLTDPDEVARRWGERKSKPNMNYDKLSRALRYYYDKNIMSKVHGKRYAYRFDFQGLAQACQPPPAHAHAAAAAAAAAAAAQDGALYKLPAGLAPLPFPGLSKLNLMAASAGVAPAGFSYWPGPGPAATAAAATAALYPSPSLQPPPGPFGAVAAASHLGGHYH
# Summary of the method: (§1)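 The binding signal reported is, for every hexamer, its read frequency for a factor over its read frequency for the tag-only sample. Reads came from pools of yeast-expressed, GST-fused human transcription factors on glutathione beads, barcoded with DNA and mixed with that sample, which were incubated with 200 nmole of a random double-stranded 16-mer DNA library in Tris/NaCl/DTT/glycerol buffer at room temperature for 30 min. After washing, the pools were crosslinked with 0.1% formaldehyde, proximity-ligated with BsaI/T4 ligase for 1 h at 37 °C, PCR-amplified and sequenced on an Illumina NextSeq500.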
# ETV5 = ETV5 (Homo sapiens, UniProt P41161 1-510)
# Summary of the method: as §1
# SPIC = biological target: T2, SPIC (Homo sapiens, UniProt Q8N5J4 1-248)
# T2 sequence: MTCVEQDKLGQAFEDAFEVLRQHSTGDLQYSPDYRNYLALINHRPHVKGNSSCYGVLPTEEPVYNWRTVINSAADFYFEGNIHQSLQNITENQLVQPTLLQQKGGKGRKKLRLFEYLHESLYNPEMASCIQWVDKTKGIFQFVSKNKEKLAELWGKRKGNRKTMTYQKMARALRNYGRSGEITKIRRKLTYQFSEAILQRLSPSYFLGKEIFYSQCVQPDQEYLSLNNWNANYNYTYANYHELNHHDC
# Summary of the method: as §1
# ELF4 = ELF4 (Homo sapiens, UniProt Q99607 1-663)
# Summary of the method: as §1
# ELK4 = biological target: T3, ELK4 (Homo sapiens, UniProt P28324-2 1-405)
# T3 sequence: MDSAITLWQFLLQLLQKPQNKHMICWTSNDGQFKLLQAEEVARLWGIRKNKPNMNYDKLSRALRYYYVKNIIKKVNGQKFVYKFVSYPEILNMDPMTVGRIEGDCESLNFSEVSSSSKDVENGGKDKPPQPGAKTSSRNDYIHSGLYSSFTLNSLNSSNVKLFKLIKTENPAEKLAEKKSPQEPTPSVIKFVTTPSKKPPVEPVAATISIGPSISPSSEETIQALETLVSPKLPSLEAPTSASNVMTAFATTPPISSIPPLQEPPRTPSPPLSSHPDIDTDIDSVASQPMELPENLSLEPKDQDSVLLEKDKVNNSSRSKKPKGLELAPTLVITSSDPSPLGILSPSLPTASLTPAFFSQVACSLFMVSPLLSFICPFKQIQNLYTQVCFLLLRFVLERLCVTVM
# Summary of the method: as §1
# ETV2 = biological target: T4, ETV2 (Homo sapiens, UniProt O00321 1-342)
# T4 sequence: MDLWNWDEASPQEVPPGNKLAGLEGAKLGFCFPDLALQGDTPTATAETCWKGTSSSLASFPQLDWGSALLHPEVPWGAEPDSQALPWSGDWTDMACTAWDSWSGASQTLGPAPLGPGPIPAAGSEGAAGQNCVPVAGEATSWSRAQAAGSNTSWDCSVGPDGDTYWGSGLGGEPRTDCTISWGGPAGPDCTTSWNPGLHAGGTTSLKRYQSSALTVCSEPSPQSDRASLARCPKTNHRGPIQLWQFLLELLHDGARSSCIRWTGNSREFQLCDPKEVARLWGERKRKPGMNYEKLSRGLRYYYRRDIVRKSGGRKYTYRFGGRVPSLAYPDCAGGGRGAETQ
# Summary of the method: as §1
# ELF3 = biological target: T5, ELF3 (Homo sapiens, UniProt P78545 1-371)
# T5 sequence: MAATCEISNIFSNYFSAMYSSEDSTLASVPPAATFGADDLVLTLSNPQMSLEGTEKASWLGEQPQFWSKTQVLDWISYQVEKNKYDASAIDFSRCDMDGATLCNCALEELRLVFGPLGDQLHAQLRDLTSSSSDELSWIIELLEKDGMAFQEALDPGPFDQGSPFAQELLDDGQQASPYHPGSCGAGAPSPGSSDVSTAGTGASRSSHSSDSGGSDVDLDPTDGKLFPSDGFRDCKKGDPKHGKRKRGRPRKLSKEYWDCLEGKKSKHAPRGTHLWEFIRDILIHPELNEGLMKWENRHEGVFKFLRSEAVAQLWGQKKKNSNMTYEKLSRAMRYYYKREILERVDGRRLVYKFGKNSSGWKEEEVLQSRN
# Summary of the method: as §1
# ETV1 = ETV1 (Homo sapiens, UniProt P50549 1-477)
# Summary of the method: as §1
# ERF = biological target: T6, ERF (Homo sapiens, UniProt P50548 1-548)
# T6 sequence: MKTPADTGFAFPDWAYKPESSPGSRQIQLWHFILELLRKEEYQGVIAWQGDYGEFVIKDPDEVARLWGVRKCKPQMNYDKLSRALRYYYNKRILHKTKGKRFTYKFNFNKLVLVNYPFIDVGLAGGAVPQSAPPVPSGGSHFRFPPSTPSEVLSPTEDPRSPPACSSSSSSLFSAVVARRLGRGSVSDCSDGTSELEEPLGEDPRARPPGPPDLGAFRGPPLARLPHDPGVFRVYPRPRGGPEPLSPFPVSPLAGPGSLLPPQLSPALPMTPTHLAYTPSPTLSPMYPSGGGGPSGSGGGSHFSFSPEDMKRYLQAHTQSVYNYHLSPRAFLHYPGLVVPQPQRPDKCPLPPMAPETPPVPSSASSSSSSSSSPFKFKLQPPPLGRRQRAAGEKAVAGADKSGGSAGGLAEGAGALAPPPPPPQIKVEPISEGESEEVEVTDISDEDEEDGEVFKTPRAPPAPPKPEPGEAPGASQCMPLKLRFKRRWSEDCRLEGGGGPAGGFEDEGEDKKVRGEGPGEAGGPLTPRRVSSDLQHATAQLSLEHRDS
# Summary of the method: as §1
# ETV3L = biological target: T7, ETV3L (Homo sapiens, UniProt Q6ZN32 1-361)
# T7 sequence: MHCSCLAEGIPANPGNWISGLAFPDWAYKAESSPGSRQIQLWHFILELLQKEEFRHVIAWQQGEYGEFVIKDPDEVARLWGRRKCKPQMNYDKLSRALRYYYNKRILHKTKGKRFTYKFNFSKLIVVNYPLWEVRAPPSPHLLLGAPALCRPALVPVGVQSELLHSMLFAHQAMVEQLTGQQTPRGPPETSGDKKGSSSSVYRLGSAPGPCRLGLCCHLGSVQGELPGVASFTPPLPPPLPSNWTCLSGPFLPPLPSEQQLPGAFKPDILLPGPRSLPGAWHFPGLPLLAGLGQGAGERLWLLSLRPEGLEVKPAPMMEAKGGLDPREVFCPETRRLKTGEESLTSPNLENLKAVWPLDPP
# Summary of the method: as §1
# ETS2 = biological target: T8, ETS2 (Homo sapiens, UniProt P15036 1-469)
# T8 sequence: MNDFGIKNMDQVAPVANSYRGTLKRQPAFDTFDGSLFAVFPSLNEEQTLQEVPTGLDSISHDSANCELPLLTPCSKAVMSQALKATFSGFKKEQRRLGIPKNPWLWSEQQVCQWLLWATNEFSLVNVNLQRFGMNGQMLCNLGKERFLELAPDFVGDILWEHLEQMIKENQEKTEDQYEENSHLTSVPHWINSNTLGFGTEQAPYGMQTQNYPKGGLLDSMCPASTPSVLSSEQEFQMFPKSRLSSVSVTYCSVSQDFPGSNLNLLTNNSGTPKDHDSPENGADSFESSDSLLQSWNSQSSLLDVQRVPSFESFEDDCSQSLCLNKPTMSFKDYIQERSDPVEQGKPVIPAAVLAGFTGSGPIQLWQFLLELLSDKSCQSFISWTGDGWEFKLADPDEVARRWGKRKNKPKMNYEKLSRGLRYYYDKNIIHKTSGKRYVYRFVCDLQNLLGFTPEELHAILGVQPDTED
# Summary of the method: as §1
# SPDEF = biological target: T9, SPDEF (Homo sapiens, UniProt O95238 1-335)
# T9 sequence: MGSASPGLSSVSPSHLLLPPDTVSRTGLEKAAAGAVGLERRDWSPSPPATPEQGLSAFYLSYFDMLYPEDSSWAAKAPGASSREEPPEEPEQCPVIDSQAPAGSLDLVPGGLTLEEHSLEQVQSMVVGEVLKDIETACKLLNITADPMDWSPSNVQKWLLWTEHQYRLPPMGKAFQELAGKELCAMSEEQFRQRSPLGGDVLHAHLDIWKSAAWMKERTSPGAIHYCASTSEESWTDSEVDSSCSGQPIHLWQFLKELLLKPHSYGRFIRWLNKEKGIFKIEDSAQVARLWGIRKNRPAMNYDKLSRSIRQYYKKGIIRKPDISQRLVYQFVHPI
# Summary of the method: as §1
# ETV7 = biological target: T10, ETV7 (Homo sapiens, UniProt Q9Y603 1-341)
# T10 sequence: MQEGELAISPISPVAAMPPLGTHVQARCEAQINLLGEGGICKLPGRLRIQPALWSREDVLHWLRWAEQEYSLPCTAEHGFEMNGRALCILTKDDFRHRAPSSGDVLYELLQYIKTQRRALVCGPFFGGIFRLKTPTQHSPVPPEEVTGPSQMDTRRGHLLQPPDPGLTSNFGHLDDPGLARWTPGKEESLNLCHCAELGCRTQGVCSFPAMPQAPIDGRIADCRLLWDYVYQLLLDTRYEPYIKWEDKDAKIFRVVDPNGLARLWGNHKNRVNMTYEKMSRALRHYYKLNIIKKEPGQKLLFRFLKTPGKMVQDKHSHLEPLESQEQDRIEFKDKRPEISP
# Summary of the method: as §1
# ELF5 = biological target: T11, ELF5 (Homo sapiens, UniProt Q9UKW6-2 1-255)
# T11 sequence: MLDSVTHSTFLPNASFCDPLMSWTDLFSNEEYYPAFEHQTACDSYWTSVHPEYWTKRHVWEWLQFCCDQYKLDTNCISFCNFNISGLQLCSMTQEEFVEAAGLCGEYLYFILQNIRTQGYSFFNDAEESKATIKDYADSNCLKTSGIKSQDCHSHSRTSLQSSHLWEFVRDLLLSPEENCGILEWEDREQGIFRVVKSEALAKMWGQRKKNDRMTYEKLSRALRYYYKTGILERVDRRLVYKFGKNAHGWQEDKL
# Summary of the method: as §1
# ETV3 = biological target: T12, ETV3 (Homo sapiens, UniProt P41162-2 1-143)
# T12 sequence: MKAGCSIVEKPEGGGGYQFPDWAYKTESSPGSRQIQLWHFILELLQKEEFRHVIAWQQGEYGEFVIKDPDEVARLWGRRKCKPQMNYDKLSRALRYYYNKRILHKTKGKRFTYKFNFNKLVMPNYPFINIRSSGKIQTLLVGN
# Summary of the method: as §1
# ETV6 = ETV6 (Homo sapiens, UniProt P41212 1-452)
# Summary of the method: as §1
# Chain of ELF4 (Q99607 whole entry): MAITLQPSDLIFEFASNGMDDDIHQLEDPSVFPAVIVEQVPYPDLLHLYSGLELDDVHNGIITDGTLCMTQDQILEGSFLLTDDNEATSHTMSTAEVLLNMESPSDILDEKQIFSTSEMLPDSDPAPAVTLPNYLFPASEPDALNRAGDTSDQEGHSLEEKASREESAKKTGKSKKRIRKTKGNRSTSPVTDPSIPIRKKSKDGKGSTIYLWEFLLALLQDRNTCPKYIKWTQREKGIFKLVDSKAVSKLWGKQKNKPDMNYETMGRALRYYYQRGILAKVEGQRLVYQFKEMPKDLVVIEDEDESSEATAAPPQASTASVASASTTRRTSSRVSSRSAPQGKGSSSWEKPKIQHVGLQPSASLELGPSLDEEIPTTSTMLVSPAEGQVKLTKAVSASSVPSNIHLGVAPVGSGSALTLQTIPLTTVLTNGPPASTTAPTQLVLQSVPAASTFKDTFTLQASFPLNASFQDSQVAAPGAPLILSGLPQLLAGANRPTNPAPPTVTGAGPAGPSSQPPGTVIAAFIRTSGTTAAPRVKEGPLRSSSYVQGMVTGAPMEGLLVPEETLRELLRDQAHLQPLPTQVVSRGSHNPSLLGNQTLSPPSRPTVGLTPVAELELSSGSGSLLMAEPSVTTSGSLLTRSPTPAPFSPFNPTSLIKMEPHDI
# Chain of ETV1 (P50549 whole entry): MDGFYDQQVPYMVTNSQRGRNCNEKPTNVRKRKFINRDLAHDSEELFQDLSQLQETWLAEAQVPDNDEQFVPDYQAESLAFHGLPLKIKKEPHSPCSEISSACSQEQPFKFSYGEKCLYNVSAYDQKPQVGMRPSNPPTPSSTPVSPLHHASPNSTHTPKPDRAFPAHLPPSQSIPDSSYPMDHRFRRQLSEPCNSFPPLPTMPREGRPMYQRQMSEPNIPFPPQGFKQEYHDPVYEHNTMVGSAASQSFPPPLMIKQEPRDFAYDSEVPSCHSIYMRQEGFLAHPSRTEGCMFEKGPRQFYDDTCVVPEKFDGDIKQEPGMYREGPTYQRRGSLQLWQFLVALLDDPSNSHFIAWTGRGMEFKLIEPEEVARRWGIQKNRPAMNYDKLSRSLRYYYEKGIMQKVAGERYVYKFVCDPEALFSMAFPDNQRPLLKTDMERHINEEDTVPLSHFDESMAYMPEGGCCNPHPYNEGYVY
# Chain of ETV5 (P41161 whole entry): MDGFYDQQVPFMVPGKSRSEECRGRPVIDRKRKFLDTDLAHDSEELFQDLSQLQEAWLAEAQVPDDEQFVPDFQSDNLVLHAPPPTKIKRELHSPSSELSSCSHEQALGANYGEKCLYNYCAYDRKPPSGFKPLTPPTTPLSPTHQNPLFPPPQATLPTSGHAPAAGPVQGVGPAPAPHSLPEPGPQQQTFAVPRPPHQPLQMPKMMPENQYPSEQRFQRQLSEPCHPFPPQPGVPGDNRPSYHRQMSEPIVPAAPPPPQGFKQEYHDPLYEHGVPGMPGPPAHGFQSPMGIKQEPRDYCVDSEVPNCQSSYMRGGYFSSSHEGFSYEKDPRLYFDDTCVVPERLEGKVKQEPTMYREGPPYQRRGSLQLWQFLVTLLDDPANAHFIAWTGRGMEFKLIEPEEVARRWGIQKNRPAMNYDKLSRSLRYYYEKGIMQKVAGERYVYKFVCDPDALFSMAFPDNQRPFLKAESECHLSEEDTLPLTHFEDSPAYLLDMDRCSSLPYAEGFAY
# Chain of ETV6 (P41212 whole entry): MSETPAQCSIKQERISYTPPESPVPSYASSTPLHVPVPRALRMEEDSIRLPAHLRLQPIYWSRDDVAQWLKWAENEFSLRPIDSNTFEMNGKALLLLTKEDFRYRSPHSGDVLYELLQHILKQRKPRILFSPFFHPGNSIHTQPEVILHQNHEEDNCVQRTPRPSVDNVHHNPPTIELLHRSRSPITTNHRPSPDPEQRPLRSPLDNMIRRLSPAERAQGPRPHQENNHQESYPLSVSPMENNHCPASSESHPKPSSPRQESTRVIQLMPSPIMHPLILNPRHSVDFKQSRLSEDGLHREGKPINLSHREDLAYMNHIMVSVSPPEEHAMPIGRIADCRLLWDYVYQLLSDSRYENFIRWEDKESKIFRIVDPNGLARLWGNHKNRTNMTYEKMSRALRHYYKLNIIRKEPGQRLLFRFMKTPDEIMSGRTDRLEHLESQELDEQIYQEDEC
Sequence,binding signal (FEV),binding signal (ETV5),binding signal (SPIC),binding signal (ELF4),binding signal (ELK4),binding signal (ETV2),binding signal (ELF3),binding signal (ETV1),binding signal (ERF),binding signal (ETV3L),binding signal (ETS2),binding signal (SPDEF),binding signal (ETV7),binding signal (ELF5),binding signal (ETV3),binding signal (ETV6)
ATGCGG,"1.13 fold enrichment (6-mer frequency, TF over GST control)","1.29 fold enrichment (6-mer frequency, TF over GST control)","1.49 fold enrichment (6-mer frequency, TF over GST control)","1.23 fold enrichment (6-mer frequency, TF over GST control)","1.15 fold enrichment (6-mer frequency, TF over GST control)","1.27 fold enrichment (6-mer frequency, TF over GST control)","1.63 fold enrichment (6-mer frequency, TF over GST control)","1.24 fold enrichment (6-mer frequency, TF over GST control)","1.12 fold enrichment (6-mer frequency, TF over GST control)","1.25 fold enrichment (6-mer frequency, TF over GST control)","1.32 fold enrichment (6-mer frequency, TF over GST control)","1.32 fold enrichment (6-mer frequency, TF over GST control)","1.25 fold enrichment (6-mer frequency, TF over GST control)","1.21 fold enrichment (6-mer frequency, TF over GST control)","1.45 fold enrichment (6-mer frequency, TF over GST control)","1.26 fold enrichment (6-mer frequency, TF over GST control)"
CGACCG,"1.6 fold enrichment (6-mer frequency, TF over GST control)","1.19 fold enrichment (6-mer frequency, TF over GST control)","1.09 fold enrichment (6-mer frequency, TF over GST control)","1.28 fold enrichment (6-mer frequency, TF over GST control)","1.17 fold enrichment (6-mer frequency, TF over GST control)","1.35 fold enrichment (6-mer frequency, TF over GST control)","1.27 fold enrichment (6-mer frequency, TF over GST control)","1.26 fold enrichment (6-mer frequency, TF over GST control)","1.17 fold enrichment (6-mer frequency, TF over GST control)","1.28 fold enrichment (6-mer frequency, TF over GST control)","1.22 fold enrichment (6-mer frequency, TF over GST control)","1.22 fold enrichment (6-mer frequency, TF over GST control)","1.13 fold enrichment (6-mer frequency, TF over GST control)","1.12 fold enrichment (6-mer frequency, TF over GST control)","1.12 fold enrichment (6-mer frequency, TF over GST control)","1.18 fold enrichment (6-mer frequency, TF over GST control)"
TGTCAC,"1.2 fold enrichment (6-mer frequency, TF over GST control)","1.15 fold enrichment (6-mer frequency, TF over GST control)","1.31 fold enrichment (6-mer frequency, TF over GST control)","1.22 fold enrichment (6-mer frequency, TF over GST control)","1.25 fold enrichment (6-mer frequency, TF over GST control)","1.24 fold enrichment (6-mer frequency, TF over GST control)","1.2 fold enrichment (6-mer frequency, TF over GST control)","1.18 fold enrichment (6-mer frequency, TF over GST control)","1.13 fold enrichment (6-mer frequency, TF over GST control)","1.21 fold enrichment (6-mer frequency, TF over GST control)","1.26 fold enrichment (6-mer frequency, TF over GST control)","1.09 fold enrichment (6-mer frequency, TF over GST control)","1.29 fold enrichment (6-mer frequency, TF over GST control)","1.11 fold enrichment (6-mer frequency, TF over GST control)","1.08 fold enrichment (6-mer frequency, TF over GST control)","1.1 fold enrichment (6-mer frequency, TF over GST control)"
